# According to PubChem BioAssay:
# Where “and” joins values, the source holds several entries; their conditions need not be identical. Equal values may be shown once. Calls of active or inactive are those of the source. No rule for the calls is given here.
# Target: Pantothenate synthetase (Mycobacterium tuberculosis (strain ATCC 25618 / H37Rv)) (UniProt P9WIL5)
# Experiment: Coupled enzyme confirmation of inhibitors against recombinant Mtb PanC (AID 375);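 also: 0% = full reaction with vehicle and 100% = no enzyme background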
# Settings: coupled enzyme assay; at 10 µM, active compounds read high
# Sequence of Pantothenate synthetase (Mycobacterium tuberculosis (strain ATCC 25618 / H37Rv)) (P9WIL5 whole entry, looked up): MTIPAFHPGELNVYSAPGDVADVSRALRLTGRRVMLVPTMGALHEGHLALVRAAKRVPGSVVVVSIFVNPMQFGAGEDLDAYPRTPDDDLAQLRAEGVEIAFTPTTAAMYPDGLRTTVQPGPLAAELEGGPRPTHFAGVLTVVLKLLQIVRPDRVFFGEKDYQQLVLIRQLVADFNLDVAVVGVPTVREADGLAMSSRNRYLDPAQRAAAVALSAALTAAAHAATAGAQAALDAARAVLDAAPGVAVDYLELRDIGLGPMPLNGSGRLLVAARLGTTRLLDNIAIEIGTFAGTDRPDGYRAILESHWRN
row,Structure (SMILES),inhibition
1,Cc1ccc(NC(=O)c2cc(S(=O)(=O)N3CCC4(CC3)OCCO4)ccc2F)cc1,0% (inactive)
2,OCCNc1nc2ccc(Cl)cc2[nH]1,0% (inactive)
3,Cc1c(C(=O)Nc2cnccn2)oc2ccccc12,1% (inactive)
4,Oc1cccc(C=NCc2ccccc2)c1O,0% (inactive)
5,O=C(CSc1nc2c(sc3ccccc32)c(=O)n1Cc1ccco1)NCC1CCCO1 (stereo not given),2% (inactive)
6,CCOC(=O)CSc1nnc(CCc2nc3ccccc3[nH]2)n1C,10% (inactive)
7,Cc1ccc(-c2cc(C(F)F)nc(N3CCC(C)CC3)n2)cc1,6% (inactive)
8,CC1CCN(C(=O)CN2C(=O)C(C)(C)Oc3ccc(C(=O)NC4CCCC4)cc32)CC1,0% (inactive)
9,CCOC(=O)c1ccc(NC(=O)N2CCN(Cc3cccc(F)c3)CC2)cc1,0% (inactive)
10,CCOc1ccccc1OCCCCN1CCCC1,9% (inactive)
11,CCCCOc1ccc(CSc2n[nH]c(C)n2)cc1,0% (inactive)
12,COC(=O)c1cn(C(=O)c2ccc(Br)o2)c2ccccc12,0% (inactive)
13,CCOC(=O)N1CCC(NC(=O)c2cc3c(=O)n(C)c4ccccc4c3n2C)CC1,0% (inactive)
14,Cc1cccc(NC(=O)C2CCCN(C(=O)Nc3ccccc3)C2)c1C (stereo not given),2% (inactive)
15,c1ccc(CN(CC2=NCCN2)c2ccccc2)cc1,0% (inactive) and 2% (inactive)
16,CCOC(=O)N1CCN(Cc2nc3c(c(=O)[nH]c(=O)n3C)n2Cc2cc(C)ccc2C)CC1,0% (inactive)
17,COc1ccc(-c2nc(CS(=O)CC(=O)NCc3ccccn3)c(C)o2)cc1 (stereo not given),0% (inactive)
18,CCOc1cc(N2CCOCC2)c(OCC)cc1NC(=O)CSc1cccc[n+]1[O-],3% (inactive)
19,Cn1cccc1Cc1nnc(SCC(=O)Nc2ccccc2F)n1CCc1ccccc1,0% (inactive)
20,Cc1ccccc1-c1nc(CS(=O)(=O)CC(=O)N(C)C2CCCCC2)c(C)o1,0% (inactive)

row,Structure (SMILES),inhibition
1,COc1cc(Cn2c(C(=O)O)cc3sccc32)cc(OC)c1OC,0% (inactive)
2,C1CCC2=NCCCN2CC1,7% (inactive)
3,Cc1ccccc1-n1c(=O)c2ccccc2n2nnnc12,0% (inactive)
4,COc1cccc(OCC(=O)Nc2ccccc2C(N)=O)c1,4% (inactive)
5,Cc1cccc(C(OC(=O)c2ccco2)C(=O)NCc2ccccc2)n1 (stereo not given),4% (inactive)
6,O=C(CSc1nc(O)cc(=O)n1-c1ccccc1)N1CCCCC1,0% (inactive)
7,Cc1ccc(S(=O)(=O)N2CCN(C(=O)N3CCOCC3)C2C)cc1 (stereo not given),0% (inactive)
8,CCOC(=O)c1[nH]c2ccccc2c1NC(=O)C(C)(C)C,0% (inactive)
9,COc1ccc(N2C(=O)C(Cl)=C(Nc3c(C)n(C)n(-c4ccccc4)c3=O)C2=O)cc1,5% (inactive)
10,Cc1cc(C)n(-c2nc3ccccc3c(=O)n2OCCOc2ccccc2)n1,3% (inactive)
11,Cc1ccc(N(C)C(=O)N2CCN(c3ccccn3)CC2)cc1,0% (inactive)
12,COCCn1c(COc2ccc(Cl)cc2)nnc1SCC(N)=O,0% (inactive)
13,COc1cccc(-c2cc(C(=O)Nc3cc(OC)c(OC)c(OC)c3)no2)c1,0% (inactive)
14,Cc1ccc(Cl)cc1N1CCN(C(=O)CN2C(=O)c3cccc4cccc2c34)CC1,6% (inactive)
15,Cc1nc2ccccn2c1/C(O)=C1\C(=O)C(=O)N(CCN2CCOCC2)C1c1cccs1 (stereo not given),0% (inactive)
16,CC1CCCCC1NC(=O)COc1ccc(-n2cnnn2)cc1 (stereo not given),0% (inactive)
17,CC(=O)[C@H]1[C@H](C#N)C[C@H]2[C@@H]3CC=C4C[C@@H](O)CC[C@]4(C)[C@H]3CC[C@@]21C,0% (inactive)
18,O/N=C/c1ccc(OCC(O)COc2ccc(/C=N/O)cc2)cc1,0% (inactive)
19,CCOC(=O)Nc1ccc2c(c1)N(C(=O)CN(CC)CC)c1ccccc1C=C2,0% (inactive)
20,C=CCN1C(=O)/C(=C2/Sc3ccccc3N2C)SC1=Nc1c(C)n[nH]c1C,1% (inactive)
